Test results from PubChem BioAssay AID687001 (Broad Institute, 2013).
Potency and affinity values are given separately. Activity calls are given as the source filed them.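 Rule for the calls: active = signal-lowering compounds whose fitted half-maximal concentration is at or below twice the top tested dose in every run; inconclusive = runs disagree, flat 30 to 70% inhibition, or poor curve fit; inactive = the rest.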

target: Protein S100-A4 (Homo sapiens) (UniProt P26447); assay: S100A4-myosin IIA binding inhibitor potency, dose response, biochemical, fluorescence polarization, cherry-picked hits (AID 687001); conditions: FP, S100A4/TAMRA-myosin IIA peptide binding; series mostly up to 11 µM
Sequence (P26447 whole entry, looked up): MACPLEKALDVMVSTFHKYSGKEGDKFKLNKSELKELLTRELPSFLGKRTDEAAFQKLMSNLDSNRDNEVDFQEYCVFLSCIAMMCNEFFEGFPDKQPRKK

outcome, inactive:
Cc1c(C(=O)OCC(=O)N(C)CC(=O)Nc2ccc(F)cc2)oc2ccccc12
COc1ccc(NC(=O)Nc2ccc3c(c2)C(=O)N([C@H](C)CO)C[C@H](C)[C@H](CN(C)Cc2ccc(C(F)(F)F)cc2)OCCCC[C@H](C)O3)cc1
CNc1nc(-c2ccc(S(=O)(=O)N3CCCCC3)cc2)cs1
COc1ccc(OC)c(NC(=O)CSc2nnc(CNC(=O)c3cc(OC)c(OC)c(OC)c3)o2)c1
Cc1ccc(CN2C(=O)CSc3ccc(C(=O)NC4CC4)cc32)cc1
C/C=C/c1ccc(C2[C@H]3CNC[C@@H]2N3S(=O)(=O)c2ccccc2C)cc1 (stereo not given in full)
COc1ccc(CN2C[C@H](O)COC[C@@H]3O[C@@H](CC(=O)N(C)C)CC[C@H]32)cc1
CCNC(=O)[C@@H]1[C@@H](CO)[C@@H]2Cn3c(ccc(-c4ccccc4)c3=O)[C@@H]2N1CC
O=C1SCCC1NC(=O)C(c1ccccc1)c1ccccc1 (stereo not given)
COC(=O)C[C@@H]1CC[C@H]2[C@H](COc3ccc(NS(=O)(=O)c4ccc(C)cc4)cc3C(=O)N2C)O1
